Measured values from the supplement of paper PMC11732987, “Enantioselective OTUD7B fragment discovery through chemoproteomics screening and high-throughput optimisation” (Communications Chemistry, 2025).

Tests used:
Experiment in all cases: log2 ratio of Biotin-Ahx-Ub-VS probe labelling (fragment/DMSO); higher = less target engagement (more negative = stronger competition), active = hit call of the paper (q ≤ 0.05, log2 ratio ≤ -1)
Conditions in all cases: compound concentration: 200 uM; treatment time: 3 h
USP19 = target: T1, USP19 (UniProt O94966)
T1 sequence (whole entry): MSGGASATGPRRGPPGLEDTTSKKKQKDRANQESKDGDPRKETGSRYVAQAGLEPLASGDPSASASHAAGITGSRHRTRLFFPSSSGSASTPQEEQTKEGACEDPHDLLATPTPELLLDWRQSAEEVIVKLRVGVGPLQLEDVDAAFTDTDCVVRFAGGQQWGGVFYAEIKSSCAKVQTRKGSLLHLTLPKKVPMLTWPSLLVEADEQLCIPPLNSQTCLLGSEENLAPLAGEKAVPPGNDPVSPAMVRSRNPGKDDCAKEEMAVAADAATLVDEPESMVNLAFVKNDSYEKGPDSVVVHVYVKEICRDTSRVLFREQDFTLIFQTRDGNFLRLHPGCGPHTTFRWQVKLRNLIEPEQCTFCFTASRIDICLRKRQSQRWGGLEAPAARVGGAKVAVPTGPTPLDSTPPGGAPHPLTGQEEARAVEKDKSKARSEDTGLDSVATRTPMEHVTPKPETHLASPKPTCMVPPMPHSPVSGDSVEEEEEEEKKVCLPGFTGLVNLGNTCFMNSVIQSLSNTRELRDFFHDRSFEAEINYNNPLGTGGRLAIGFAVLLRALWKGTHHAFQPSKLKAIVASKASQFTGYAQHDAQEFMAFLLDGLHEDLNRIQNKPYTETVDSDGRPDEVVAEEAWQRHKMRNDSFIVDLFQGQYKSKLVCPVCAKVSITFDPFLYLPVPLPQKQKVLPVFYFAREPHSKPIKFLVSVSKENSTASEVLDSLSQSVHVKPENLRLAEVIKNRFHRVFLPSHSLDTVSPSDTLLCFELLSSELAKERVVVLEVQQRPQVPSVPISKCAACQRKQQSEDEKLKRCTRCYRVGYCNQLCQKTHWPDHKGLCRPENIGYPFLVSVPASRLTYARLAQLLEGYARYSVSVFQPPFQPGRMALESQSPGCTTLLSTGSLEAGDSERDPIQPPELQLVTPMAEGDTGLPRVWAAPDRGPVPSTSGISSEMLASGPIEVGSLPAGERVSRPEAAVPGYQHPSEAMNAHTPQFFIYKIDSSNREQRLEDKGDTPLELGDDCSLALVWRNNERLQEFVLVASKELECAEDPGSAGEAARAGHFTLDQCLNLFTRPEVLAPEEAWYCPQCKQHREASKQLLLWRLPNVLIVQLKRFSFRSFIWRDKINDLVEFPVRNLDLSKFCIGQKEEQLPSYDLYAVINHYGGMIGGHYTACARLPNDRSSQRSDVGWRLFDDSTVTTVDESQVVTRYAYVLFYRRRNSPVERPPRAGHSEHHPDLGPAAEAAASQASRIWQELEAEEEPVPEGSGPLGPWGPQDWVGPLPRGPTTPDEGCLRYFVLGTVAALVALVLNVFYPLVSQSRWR
Method in brief: (§1)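 HEK293T lysate (495 µg per sample, in Tris/CHAPS/IGEPAL buffer with protease inhibitors) was exposed in triplicate for 3 h to fragment at 200 µM or to vehicle, then to Biotin-Ahx-Ub-VS at 0.5 µM final for 1 h. Labelled DUBs were enriched on NeutrAvidin, digested with LysC and trypsin, and analysed by diaPASEF LC-MS/MS. Spectronaut label-free quantities were normalised to the global median, and values are average log2 ratios of fragment over vehicle from an unpaired t-test. Only proteins with ≥2 unique peptides were used.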

USP22 = target: T2, USP22 (UniProt Q9UPT9)
T2 sequence (whole entry): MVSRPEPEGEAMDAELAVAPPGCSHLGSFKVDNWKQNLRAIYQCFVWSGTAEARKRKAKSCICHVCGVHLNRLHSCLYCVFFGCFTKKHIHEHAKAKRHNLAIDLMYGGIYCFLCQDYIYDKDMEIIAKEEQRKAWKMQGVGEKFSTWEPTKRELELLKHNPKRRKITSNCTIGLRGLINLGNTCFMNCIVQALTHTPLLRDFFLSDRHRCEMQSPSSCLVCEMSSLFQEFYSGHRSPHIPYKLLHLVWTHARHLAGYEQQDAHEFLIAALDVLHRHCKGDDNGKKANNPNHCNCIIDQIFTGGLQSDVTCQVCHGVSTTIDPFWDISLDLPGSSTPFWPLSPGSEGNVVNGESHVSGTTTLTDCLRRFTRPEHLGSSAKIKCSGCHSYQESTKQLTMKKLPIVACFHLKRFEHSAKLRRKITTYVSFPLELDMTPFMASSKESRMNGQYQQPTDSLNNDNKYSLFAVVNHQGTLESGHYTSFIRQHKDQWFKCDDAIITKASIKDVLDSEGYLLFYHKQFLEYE
Method in brief: as §1

USP24 = USP24 (UniProt Q9UPU5)
Method in brief: as §1

USP25 = target: T3, USP25 (UniProt Q9UHP3)
T3 sequence (whole entry): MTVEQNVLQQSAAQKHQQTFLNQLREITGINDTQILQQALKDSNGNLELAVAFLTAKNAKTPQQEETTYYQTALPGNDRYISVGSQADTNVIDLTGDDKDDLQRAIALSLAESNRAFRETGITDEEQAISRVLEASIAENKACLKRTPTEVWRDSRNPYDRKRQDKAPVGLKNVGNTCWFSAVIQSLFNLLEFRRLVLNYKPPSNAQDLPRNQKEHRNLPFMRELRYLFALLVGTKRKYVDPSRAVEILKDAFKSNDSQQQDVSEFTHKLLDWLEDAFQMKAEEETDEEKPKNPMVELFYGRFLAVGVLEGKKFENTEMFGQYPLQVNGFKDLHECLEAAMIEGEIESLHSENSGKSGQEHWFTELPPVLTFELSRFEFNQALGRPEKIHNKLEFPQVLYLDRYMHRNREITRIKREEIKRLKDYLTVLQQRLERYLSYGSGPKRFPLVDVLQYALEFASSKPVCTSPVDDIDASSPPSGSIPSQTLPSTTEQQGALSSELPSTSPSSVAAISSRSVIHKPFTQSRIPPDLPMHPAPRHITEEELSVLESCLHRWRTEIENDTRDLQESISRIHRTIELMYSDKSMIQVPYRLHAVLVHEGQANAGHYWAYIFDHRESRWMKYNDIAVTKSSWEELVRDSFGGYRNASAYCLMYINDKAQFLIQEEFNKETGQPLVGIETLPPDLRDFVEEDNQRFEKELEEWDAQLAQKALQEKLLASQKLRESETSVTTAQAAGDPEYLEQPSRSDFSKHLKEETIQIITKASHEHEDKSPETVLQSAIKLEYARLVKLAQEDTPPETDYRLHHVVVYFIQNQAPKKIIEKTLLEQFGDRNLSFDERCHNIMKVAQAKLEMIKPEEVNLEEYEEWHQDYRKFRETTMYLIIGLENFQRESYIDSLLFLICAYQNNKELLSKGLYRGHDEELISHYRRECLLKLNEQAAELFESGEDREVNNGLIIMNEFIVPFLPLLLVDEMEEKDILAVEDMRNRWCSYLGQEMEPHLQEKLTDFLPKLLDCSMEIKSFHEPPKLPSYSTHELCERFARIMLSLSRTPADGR
Method in brief: as §1

USP28 = target: T4, USP28 (UniProt Q96RU2)
T4 sequence (whole entry): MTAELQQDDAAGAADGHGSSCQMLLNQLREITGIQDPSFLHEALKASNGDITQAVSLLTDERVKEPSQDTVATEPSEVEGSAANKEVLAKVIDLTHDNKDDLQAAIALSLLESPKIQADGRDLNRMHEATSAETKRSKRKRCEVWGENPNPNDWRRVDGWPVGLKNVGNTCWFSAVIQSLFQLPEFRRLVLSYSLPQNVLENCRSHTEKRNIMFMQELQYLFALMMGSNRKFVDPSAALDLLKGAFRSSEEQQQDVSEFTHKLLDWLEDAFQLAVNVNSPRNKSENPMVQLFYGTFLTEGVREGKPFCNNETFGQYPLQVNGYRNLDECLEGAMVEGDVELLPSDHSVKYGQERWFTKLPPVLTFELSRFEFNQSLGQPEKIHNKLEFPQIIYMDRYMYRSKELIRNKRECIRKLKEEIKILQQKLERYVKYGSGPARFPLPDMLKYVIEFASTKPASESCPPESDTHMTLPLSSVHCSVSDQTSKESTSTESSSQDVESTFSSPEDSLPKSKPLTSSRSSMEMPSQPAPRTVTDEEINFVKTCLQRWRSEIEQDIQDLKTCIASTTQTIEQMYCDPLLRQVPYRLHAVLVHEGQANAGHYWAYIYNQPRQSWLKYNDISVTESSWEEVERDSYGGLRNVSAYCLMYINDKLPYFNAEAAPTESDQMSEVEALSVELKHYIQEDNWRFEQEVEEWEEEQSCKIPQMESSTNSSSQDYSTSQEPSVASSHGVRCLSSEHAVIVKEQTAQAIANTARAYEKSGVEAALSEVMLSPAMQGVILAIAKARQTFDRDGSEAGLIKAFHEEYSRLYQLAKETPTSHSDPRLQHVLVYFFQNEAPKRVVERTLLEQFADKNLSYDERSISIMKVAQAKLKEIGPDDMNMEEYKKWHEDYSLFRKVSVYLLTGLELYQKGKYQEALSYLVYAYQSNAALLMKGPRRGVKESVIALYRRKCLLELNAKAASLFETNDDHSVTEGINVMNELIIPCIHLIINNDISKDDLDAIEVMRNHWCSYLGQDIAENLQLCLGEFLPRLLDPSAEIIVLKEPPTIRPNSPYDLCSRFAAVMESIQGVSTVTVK
Method in brief: as §1

Measured: log2 ratio of Biotin-Ahx-Ub-VS probe labelling

USP24, sequence (Q9UPU5 whole entry): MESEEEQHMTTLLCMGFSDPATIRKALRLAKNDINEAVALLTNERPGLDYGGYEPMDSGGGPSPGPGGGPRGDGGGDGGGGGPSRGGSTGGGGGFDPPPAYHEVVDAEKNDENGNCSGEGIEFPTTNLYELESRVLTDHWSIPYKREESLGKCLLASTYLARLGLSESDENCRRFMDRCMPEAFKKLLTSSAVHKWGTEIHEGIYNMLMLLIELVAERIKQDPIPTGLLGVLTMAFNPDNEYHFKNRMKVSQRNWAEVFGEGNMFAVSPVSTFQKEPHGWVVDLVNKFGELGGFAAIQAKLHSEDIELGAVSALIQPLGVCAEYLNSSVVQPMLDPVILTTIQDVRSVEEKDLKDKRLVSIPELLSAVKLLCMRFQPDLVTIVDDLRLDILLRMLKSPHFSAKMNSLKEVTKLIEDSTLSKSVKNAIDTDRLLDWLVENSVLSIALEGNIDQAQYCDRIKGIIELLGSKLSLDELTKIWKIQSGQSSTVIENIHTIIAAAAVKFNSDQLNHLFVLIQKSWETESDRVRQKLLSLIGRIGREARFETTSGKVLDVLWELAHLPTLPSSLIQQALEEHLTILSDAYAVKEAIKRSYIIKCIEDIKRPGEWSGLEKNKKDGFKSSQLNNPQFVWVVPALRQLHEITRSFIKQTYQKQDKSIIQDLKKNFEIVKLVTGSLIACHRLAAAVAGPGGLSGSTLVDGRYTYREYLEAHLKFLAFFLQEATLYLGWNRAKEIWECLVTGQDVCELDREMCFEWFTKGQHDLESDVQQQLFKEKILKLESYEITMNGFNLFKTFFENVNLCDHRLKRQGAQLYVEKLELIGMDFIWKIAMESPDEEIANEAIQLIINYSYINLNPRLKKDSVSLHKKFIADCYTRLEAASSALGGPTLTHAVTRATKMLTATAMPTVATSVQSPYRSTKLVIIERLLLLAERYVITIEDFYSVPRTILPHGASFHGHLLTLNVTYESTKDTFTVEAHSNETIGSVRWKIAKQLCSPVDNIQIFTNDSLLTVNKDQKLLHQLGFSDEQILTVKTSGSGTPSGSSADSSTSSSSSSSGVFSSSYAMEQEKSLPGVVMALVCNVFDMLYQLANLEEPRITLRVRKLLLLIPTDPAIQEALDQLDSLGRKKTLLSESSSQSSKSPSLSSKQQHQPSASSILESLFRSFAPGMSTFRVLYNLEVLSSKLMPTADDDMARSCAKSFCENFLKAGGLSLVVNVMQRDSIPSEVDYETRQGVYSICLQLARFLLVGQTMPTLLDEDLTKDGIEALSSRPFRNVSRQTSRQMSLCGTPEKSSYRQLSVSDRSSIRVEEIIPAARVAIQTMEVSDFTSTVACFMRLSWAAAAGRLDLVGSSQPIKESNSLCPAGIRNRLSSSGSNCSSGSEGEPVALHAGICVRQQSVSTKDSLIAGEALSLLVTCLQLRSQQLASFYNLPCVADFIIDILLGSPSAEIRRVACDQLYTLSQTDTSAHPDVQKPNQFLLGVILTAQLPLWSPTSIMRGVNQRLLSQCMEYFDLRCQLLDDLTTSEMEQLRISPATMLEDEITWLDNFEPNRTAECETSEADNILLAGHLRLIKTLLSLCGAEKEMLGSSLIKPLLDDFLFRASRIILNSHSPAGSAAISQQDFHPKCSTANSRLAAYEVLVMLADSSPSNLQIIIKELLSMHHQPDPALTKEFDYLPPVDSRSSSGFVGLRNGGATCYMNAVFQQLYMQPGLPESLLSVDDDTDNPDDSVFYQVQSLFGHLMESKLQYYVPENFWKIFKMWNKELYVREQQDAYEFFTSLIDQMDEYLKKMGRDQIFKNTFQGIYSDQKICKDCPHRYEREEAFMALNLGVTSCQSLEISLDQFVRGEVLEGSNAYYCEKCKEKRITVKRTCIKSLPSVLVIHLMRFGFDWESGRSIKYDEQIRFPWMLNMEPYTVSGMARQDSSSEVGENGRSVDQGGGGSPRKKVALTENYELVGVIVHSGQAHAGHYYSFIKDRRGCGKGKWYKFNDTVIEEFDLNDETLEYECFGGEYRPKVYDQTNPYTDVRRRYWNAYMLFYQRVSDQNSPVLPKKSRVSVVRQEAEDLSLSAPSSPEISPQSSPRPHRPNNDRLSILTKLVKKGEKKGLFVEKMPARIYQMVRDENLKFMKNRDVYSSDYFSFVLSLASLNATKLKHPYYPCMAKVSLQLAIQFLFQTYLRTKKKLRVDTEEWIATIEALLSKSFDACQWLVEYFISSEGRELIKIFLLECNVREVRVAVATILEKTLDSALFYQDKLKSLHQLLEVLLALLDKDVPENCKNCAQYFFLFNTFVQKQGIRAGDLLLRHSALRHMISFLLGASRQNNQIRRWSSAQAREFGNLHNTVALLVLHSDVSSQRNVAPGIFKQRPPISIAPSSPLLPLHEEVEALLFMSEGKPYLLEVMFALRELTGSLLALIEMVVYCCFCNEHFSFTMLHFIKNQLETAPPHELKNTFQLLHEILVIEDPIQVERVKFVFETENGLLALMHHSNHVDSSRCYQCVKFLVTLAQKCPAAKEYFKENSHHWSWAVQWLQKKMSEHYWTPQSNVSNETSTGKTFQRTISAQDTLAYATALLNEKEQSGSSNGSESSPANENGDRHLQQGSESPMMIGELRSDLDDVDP

CCN(Cc1ccc(C#N)cc1F)C(=O)CCl
inactive: USP19 -0.28 | USP22 -0.094 | USP24 -0.741 | USP25 -0.659 | USP28 -0.624
